Measured values published in PubChem BioAssay.
Measured potencies and affinities stand elsewhere. The source made the active and inactive calls.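 The calls were made as follows, unless noted: active = a dose-response fit showing signal loss, with half-maximal concentration no higher than twice the top tested dose; inconclusive = flat fit between 30% and 70% signal loss, or poor fit; inactive = the rest.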

Test: C. neoformans lysis by adenylate kinase leakage – AK release luminescence, cherry-picks, dose response (AID 687000;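 active = fitted dose curve reaches 40% lysis signal rise at or below the highest valid concentration tested for that sample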;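 also: luminescent detection of adenylate kinase leaking from lysed yeast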)
Conditions: 4 h; series mostly up to 15 µM

| SMILES | outcome |
| --- | --- |
| CC(=O)OC1(C)CC(C)C(=O)C(C(O)CC2CC(=O)NC(=O)C2)C1 (stereo not drawn) | inactive |
| O=c1[nH]c(CN2CC=C(c3ccccc3)CC2)nc2cc(C(F)(F)F)ccc12 | inactive |
| C[C@H]1CN([C@@H](C)CO)C(=O)CCCn2nncc2CO[C@H]1CN(C)C(=O)Oc1cccc2ccccc12 | inactive |

Test: viability loss in HepG2 hepatoma cells – cell-based, cherry-picks, set 2, cytotoxicity control, dose response (AID 687002)
Conditions: ATP luminescence (CellTiter-Glo), 48 h; series mostly up to 26 µM

| SMILES | outcome |
| --- | --- |
| CC(=O)OC1(C)CC(C)C(=O)C(C(O)CC2CC(=O)NC(=O)C2)C1 (stereo not drawn) | inactive |
| CC[C@H](C)[C@@H]1NC(=O)CNC(=O)c2csc(n2)[C@H](C(C)(C)O)OC(=O)C(C)(C)[C@H](CCCC(C)(Cl)Cl)OC(=O)c2csc1n2 | inactive |
| O=c1[nH]c(CN2CC=C(c3ccccc3)CC2)nc2cc(C(F)(F)F)ccc12 | inactive |
| C[C@@H]1CN([C@@H](C)CO)C(=O)CCCn2nncc2CO[C@H]1CN(C)C(=O)Oc1cccc2ccccc12 | inactive |
| C[C@H]1CN([C@@H](C)CO)C(=O)CCCn2nncc2CO[C@H]1CN(C)C(=O)Oc1cccc2ccccc12 | inactive |
